High-throughput results as filed in PubChem.
Most compounds without a hit are left out; they make up all but 5.2% or so of the library.
Tau fibril ThT = tau fibrillization inhibition (ThT binding); P10636; recombinant tau K18 P301L, heparin-induced fibrillization, ThT fluorescence; Potency, µM (highest dose often 57.4 µM), inactives show at the highest dose activity, negative = inhibition, hits mostly inhibitors; 270,000 tested, 2.1% active; AID 1460; further: potency means the concentration at half of the fitted maximal effect; nearly all actives have a fitted effect of over 55% in size
Target sequence (P10636 561-689 P618L limits assumed): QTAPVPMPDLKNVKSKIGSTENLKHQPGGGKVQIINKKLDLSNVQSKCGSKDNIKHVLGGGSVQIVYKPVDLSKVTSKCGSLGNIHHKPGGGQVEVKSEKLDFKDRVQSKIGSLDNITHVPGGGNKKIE
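ThT emission at 510 nm, taken 1 hr after adding 30 uM dye, quantifies aggregates formed when 20 uM heparin acts on human tau K18 P301L for 6 hr at 37 C.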
Tau FP inhib = tau fibrillization inhibition (FP); P10636; K18 P301L tau heparin fibrillization, Alexa594 FP, 6 h; Potency, µM (doses to about 57.7 µM), for the others: at the top dose activity, negative = inhibition, hits mostly inhibitors; 280,000 tested, 0.39% active; AID 1468; further: potency means the concentration at half of the fitted maximal effect; nearly all actives have a fitted effect of over 55% in size
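Human K18 P301L fragment (15 uM unlabeled plus 0.24 uM Alexa 594-labeled) in 100 mM sodium acetate pH 7 with compound, aggregation induced by 20 uM heparin for 6 hr at 37 C. ThT (30 uM) added for 1 hr, then Alexa 594 FP read.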
FBPA coupling cs = coupling enzyme interference in Giardia aldolase counter-screen. 290,000 tested, 0.67% active. AID 2472. activity change, negative = inhibition, % at 58.2 µM, hits read low. coupling enzyme system counterscreen, AmpLite Red fluorescence; in the data active means activity change below about -30%
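Compounds tested against the coupling enzymes alone at 57.5 uM final; readout was AmpLite Red fluorescence (525/598 nm) after 20 min at RT.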
Sfp inh = inhibitors of Bacillus subtilis Sfp phosphopantetheinyl transferase; Biochemical Sfp PPTase activity, qHTS; Potency, µM, for inactives: largest response in the series, negative = inhibition, actives largely listed as inhibitors; Q9F4F7; 310,000 tested, 3.5% active;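 further: the enzyme is Sfp with the accession as filed and its product quenches rhodamine fluorescence; potency means the concentration at half of the fitted maximal effect; 0% = enzyme reaction without inhibitor and -100% = no enzyme wells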
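Fluorescence-quenching assay: 15 nM Sfp-PPTase preincubated 15 min at room temperature with compound, then 5 uM rhodamine-CoA and 12.5 uM BHQ-2-labelled YbbR peptide added. Fluorescence (ex 525/em 598 nm) read at start and after 30 min; difference gives rate.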
Tau fluor counter = counter-screen for tau fibril formation inhibitors | tau K18 P301L (four-repeat tau fragment) Alexa594 fluorescence, heparin fibrillization | Potency, µM (highest dose often 57.7 µM), for the others: at the highest dose activity change, negative = decrease | 280,000 tested, 0.93% active | AID 1463; further: potency means the concentration at half of the fitted maximal effect; nearly all actives have a fitted effect of over 55% in size
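Human K18 P301L tau (15 uM unlabeled plus 0.24 uM Alexa 594-labeled, final) in 100 mM sodium acetate pH 7 was mixed with compound and 20 uM heparin and incubated 6 hr at 37 C.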
Starred values were filed as active, the others as inactive; ? = inconclusive; . = no result given; [ ] = dose if it differs, or a comment. Unless noted, the call rests on the fitted dose curve; in most records, active means well fitted curve in the direction sought with a large enough effect; inconclusive means small, poorly fitted or top-dose-only effect, or another doubt; inactive means no such curve, though single readings can be large; an effect the other way counts as inactive or inconclusive. Unless noted, on the % scale 0 is the no-effect control and ±100 the full control effect.

SMILES | Tau fibril ThT | Tau FP inhib | FBPA coupling cs | Sfp inh | Tau fluor counter
COc1ccc2c(c1)c(C1=C(c3c[nH]c4ccccc34)C(=O)NC1=O)cn2CCCN(C)C | . | . | 1.6 | -28.7% | .
COc1ccc(/C=C/c2nc(-c3ccccc3O)n[nH]2)cc1OC | 9.6% | ? | -1.2 | 4.5% | 15.8µM*[quencher]
CC(C)Oc1ccccc1-c1nc(SCC(=O)c2ccc(F)cc2)n[nH]1 | -14.7% | -3.5% | . | . | -29.7%
COc1ccc2c(c1)[nH]c1c(N3CCN(Cc4ccc5c(c4)OCO5)CC3)ncnc12 | ? | 4.4% | -1.1 | -6.6% | 15.8µM*[quencher]
O=C(/C=C/c1ccco1)N(Cc1cccc(Br)c1)C1CCS(=O)(=O)C1 (stereo not given) | . | -6.0% | 1.6 | ? | -2.2%
O=[N+]([O-])c1ccc(-c2c[nH]c(=S)[nH]2)cc1 | 25.1µM* | ? | 3.1 | 3.55µM* | ?
CCOc1ccccc1-c1ccc(C(=O)O)s1 | -9.1%[126 µM] | -0.3%[126 µM] | 9.7 | -7.3% | -5.7%[126 µM]
CN1C=CC=C/C1=C1\SC(=S)N(c2ccccc2)C1=O | ? | 2.9% | -0.3 | 25.1µM* | -3.2%
Cc1ccc(N2C(=O)C(CC(=O)Nc3ccc(F)cc3)N(CCC3=CCCCC3)C2=O)cc1 (stereo not given) | -1.5% | ? | . | . | ?
Nc1ccc(S(=O)(=O)Nc2cnc3ccccc3n2)cc1 | -7.4% | -8.0% | 8.6 | 8.6% | -10.5%
Cc1ccccc1CNC(=O)CCCn1c(=O)c2cccn2c2ccccc21 | 1.6% | -6.1% | . | . | -5.6%
COc1ccc(OCC(=O)OCc2cc(=O)n3nc(C4CCCCC4)sc3n2)cc1 | -7.3% | -3.8% | . | . | -0.5%
COc1cc(-c2ccc(N=Nc3ccc4c(S(=O)(=O)O)cc(S(=O)(=O)O)c(N)c4c3O)c(OC)c2)ccc1N=Nc1ccc2c(S(=O)(=O)O)cc(S(=O)(=O)O)c(N)c2c1O | 1.58µM* | 2.82µM* | -56.7* | 3.98µM* | 1µM*[quencher]
Fc1cc(NC(=S)NCc2ccc(CNC(=S)Nc3ccc(Cl)c(F)c3)cc2)ccc1Cl | 17.0% | 3.98µM* | 0.5 | 18.4% | -23.7%
COc1ccc(/C=C/C(=O)Nc2nc(-c3cccs3)ns2)cc1OC | 17.8% | ? | . | . | -25.4%
COc1cc(/C=C/C(=O)c2ccc(C)c([N+](=O)[O-])c2)cc(OC)c1O | 6.31µM* | 7.2% | 0.5 | -0.9% | ?
O=C(Nc1nc(-c2ccccc2)cs1)c1ccc(N2CCOCC2)c([N+](=O)[O-])c1 | 8.91µM* | 5.1% | -2.3 | 6.2% | ?
CC(C)C(=O)Nc1ccc2nc(SCC(=O)N3CCc4ccccc43)sc2c1 | 1.5% | -3.3% | . | . | -17.2%
CCN1CCc2c(sc(N)c2C(N)=O)C1 | ? | ? | -14.9 | 50.1µM* | -7.3%
O=c1oc2c(CN3CCOCC3)c(O)ccc2c2c1CCCC2 | -5.1% | 3.0% | 0.0 | -0.7% | -1.4%
COc1ccc(-n2cc(C(=O)N(C)c3cc(C)ccc3OC)c3ccccc3c2=O)cc1 | ? | 6.1% | . | . | -6.3%
COCCN=c1scc(-c2ccccc2)n1/N=C/c1c[nH]c2ccccc12 | 12.6µM* | ? | -5.0 | -12.1% | 10µM*[quencher]
O=C(c1cccc(F)c1)N1CCC(c2c[nH]c3ccccc23)(c2c[nH]c3ccccc23)CC1 | 9.3% | -8.0% | . | . | -23.6%
O=c1oc2c(CN3CCOCC3)c(O)c(Cl)cc2c2c1CCCC2 | ? | -13.4% | -10.8 | 56.2µM* | -2.3%
Cc1cc(C)cc(NC(=O)Cn2c(=O)n(Cc3ccc4c(c3)OCO4)c(=O)c3oc4ccccc4c32)c1 | 17.2% | ? | . | . | -18.7%
SMILES | Tau fibril ThT | Tau FP inhib | FBPA coupling cs | Sfp inh | Tau fluor counter
COc1ccc(S(=O)(=O)N(C(=O)c2ccco2)c2cc3sc(=O)oc3c3ccccc23)cc1 | 12.6µM* | 20µM* | -10.3 | 7.94µM* | ?
S=C(Nc1ccc(Br)cc1Cl)N1CCCC1 | . | . | . | 10.3% | .
Cc1coc2cc3oc(=O)c(CC(=O)NCc4ccccc4)c(C)c3cc12 | 5.9% | -3.8% | . | . | 0.8%
CSc1cccc(NC(=S)N(CCCN2CCCC2)Cc2cccn2Cc2ccc(Cl)cc2)c1 | ? | -1.5% | 0.8 | 79.4µM* | ?
CCOC(=O)CNC(=S)n1cnc(N)n1 | -13.0% | -1.2% | 2.9 | 17.8µM* | -1.6%
O=C(O)c1cc(N/N=C/C=C/c2ccccc2[N+](=O)[O-])ccc1Cl | 3.55µM* | -2.8% | 5.0 | -25.7% | ?
COc1ccccc1CNc1ccc(-c2nc(C)no2)cc1[N+](=O)[O-] | -4.0% | -8.7% | . | . | -18.6%
COc1ccc(-n2c(SCC(=O)c3ccc(Cl)cc3)nc3c([nH]c4ccccc43)c2=O)cc1 | -3.9% | -4.4% | . | . | -6.8%
C=CCSC1=C(C#N)C(c2ccccc2Cl)CC(=O)N1 (stereo not given) | -4.7% | -1.7% | 3.7 | 35.5µM* | -0.2%
Cc1nc(C)c(/C(O)=C\c2nc3ccc([N+](=O)[O-])cc3oc2=O)o1 | ? | 1.0% | 3.2 | 56.2µM* | -7.7%
CC(C)NC(=O)CC(c1ccccc1)c1cc(Br)ccc1O (stereo not given) | -8.6% | 2.0% | 0.4 | 100µM* | -20.1%
CC(C)c1ccc(Nc2cc(C(=O)NCCc3ccccc3)c3ccccc3n2)cc1 | 0.7% | 1.3% | . | . | ?
CCOC(=O)c1nnc2c(-c3ccc(F)cc3)c(C)nn2c1N | ? | -1.4% | . | . | 2.1%
Oc1ccc(C=Nc2cccc3ccccc23)c(O)c1 | . | . | -34.8* | -39.8% | .
CCOc1cc([N+](=O)[O-])cc(/C=C2/NC(=O)N(Cc3ccccc3F)C2=O)c1O | 14.1µM* | -3.3% | 7.2 | -16.2% | ?
COc1cc2c(cc1OC)C(c1ccc(N(C)C)cc1)NCC2 (stereo not given) | . | . | 0.5 | -9.1% | .
N#Cc1c(-c2ccncc2)c2c([nH]c1=S)CCCC2 | ? | -3.8% | -35.7* | 5.01µM* | -16.8%
CCOc1cc(C2c3c(oc4ccccc4c3=O)C(=O)N2Cc2ccc3c(c2)OCO3)ccc1O (stereo not given) | 6.2% | 1.0% | . | . | 4.2%
CC1=C(c2ccccc2)[N+](=O)C2(CCCC2)N1[O-] | -9.5% | -3.1% | 3.7 | -17.0% | 3.8%
Fc1ccccc1-n1[nH]nnc1=S | -4.9% | 5.3% | 1.2 | 25.1µM* | 1.4%
CN(C)c1ccc(C(CNS(=O)(=O)c2ccc(F)cc2)c2c[nH]c3ccccc23)cc1 (stereo not given) | -11.5% | 12.4% | -7.6 | 11.8% | 11.2µM*[quencher]
CCN(CC)S(=O)(=O)c1ccc(N2CCOCC2)c(NC(=S)NC(=O)c2ccco2)c1 | ? | ? | 1.2 | 20µM* | ?
Cc1[nH]n(-c2ccccc2)c(=O)c1C=NCCc1ccccc1 | -3.7% | 6.4% | 0.5 | 11.8% | -8.6%
O=C1C(Nc2ccccc2)=C(N2CCCCC2)C(=O)c2ccccc21 | 17.8µM* | ? | -49.5* | -0.9% | -25.6%
COc1ccccc1-c1cc(=O)c2cccc(OC)c2o1 | ? | -15.2% | 0.1 | 3.0% | -22.5%
